ABHD5-PLIN5 inh: inhibitors of human ABHD5-perilipin-5 interaction; 360,000 compounds, 0.78% hits; Q00G26+Q8WTS1; AID 602281; inhibition, % at 4 µM; Split G. princeps luciferase complementation, luminescence, 4 h;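 active = inhibition above the mean inhibition across every tested compound plus 3 SD, cut at about 22% in these data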;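 also: 0% = DMSO only wells and the 100% control is not disclosed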
Target sequence (Q00G26 whole entry, looked up): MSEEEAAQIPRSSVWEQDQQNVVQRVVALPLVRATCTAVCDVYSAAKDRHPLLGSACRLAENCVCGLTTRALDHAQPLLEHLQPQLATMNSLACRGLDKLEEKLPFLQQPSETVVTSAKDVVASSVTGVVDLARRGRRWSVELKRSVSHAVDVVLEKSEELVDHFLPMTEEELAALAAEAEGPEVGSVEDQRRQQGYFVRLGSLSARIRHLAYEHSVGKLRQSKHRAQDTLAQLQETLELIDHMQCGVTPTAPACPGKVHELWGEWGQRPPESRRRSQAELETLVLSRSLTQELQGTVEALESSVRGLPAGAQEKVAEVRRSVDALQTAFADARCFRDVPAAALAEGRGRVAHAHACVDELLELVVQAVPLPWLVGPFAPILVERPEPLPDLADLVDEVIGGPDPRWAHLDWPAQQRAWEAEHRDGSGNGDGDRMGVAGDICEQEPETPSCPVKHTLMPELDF
Target sequence (Q8WTS1 whole entry, looked up): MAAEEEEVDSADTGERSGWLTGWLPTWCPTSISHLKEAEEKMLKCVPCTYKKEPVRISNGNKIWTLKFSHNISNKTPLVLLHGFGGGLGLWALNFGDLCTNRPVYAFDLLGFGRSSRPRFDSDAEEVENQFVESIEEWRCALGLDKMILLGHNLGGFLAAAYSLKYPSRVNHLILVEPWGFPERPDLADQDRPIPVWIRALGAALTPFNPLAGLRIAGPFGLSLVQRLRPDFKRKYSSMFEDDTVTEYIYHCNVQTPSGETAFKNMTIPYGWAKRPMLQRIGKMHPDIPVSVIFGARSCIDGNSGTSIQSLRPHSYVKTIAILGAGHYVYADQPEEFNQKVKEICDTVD
MITF TRPM1 inh: inhibitors of MITF-driven TRPM1 promoter in melanoma cells; SK-MEL-5 TRPM1 promoter luciferase, 24 h; inhibition, % at 12.5 µM; AID 488899; 330,000 compounds, 0.83% hits;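 active = mean inhibition across replicates of 60% or more, whatever share of single replicates reaches that level; inconclusive = some that reach 60%, reason not given; inactive = mean inhibition across replicates below 60%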
Peg3 prom inh: reduces Peg3 promoter-driven luciferase expression in HeLa; HeLa PEG-Prom luciferase reporter, luminescence, overnight; inhibition, % at 20 µM; 360,000 compounds, 1.7% hits;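 active = inhibition of at least 50% at 20 µM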
EWS-Fli inh: EWS/Fli transcriptional activity inhibition; inhibition, % at 12.6 µM; AID 651661; A673 NR0B1-luciferase reporter, viability-normalised; 350,000 compounds, 0.67% hits;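 active = mean inhibition of at least 50% after viability correction, with every replicate also passing that limit; inconclusive = mean reaches 50% but only one of two replicates passes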;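 also: firefly luciferase signal divided by Alamar Blue viability fluorescence both relative to DMSO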
PAX8 reporter: PAX8 transcriptional activity inhibition | RMG-I TPO-luciferase reporter, SteadyGlo, 24 h | inhibition, % at 12.6 µM | 360,000 compounds, 1.2% hits;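 active = mean replicate inhibition at least 60% with every replicate also reaching 60%; inconclusive = only one of the two criteria is met; inactive = mean below 60% and not all replicates reaching 60%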;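 also: luciferase light reporting Pax8 driven TPO promoter activity; plate controls were median of neutral control wells for no effect and mitoxantrone controls for full effect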
Shn3 inh set2: inhibitors of Schnurri-3 3'UTR reporter in osteoblasts; Clone20 osteoblast Shn3 3'UTR firefly luciferase, 24 h; inhibition, % at 12.5 µM; 360,000 compounds, 0.52% hits;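 active = mean inhibition of at least 75% with every replicate also reaching 75%; inconclusive = mean inhibition at least 75% but some replicate below; inactive = mean inhibition below 75%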;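 also: 0% = median of neutral control wells and 100% = pilot-screen positive control compound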
ABHD5-PLIN5 conf: confirmation of human ABHD5-PLIN5 interaction inhibitors; shares compounds with ABHD5-PLIN5 inh; biochemical ABHD5-PLIN5 interaction, luminescence; inhibition, % at 4 µM; 2,200 compounds, 67% hits; AID 651612; in the data active = inhibition above about 23%;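 also: 0% = DMSO vehicle wells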
HNF4 counter: active in HNF4 split-luciferase counter-screen for ABHD5-PLIN5 inhibitors; shares compounds with ABHD5-PLIN5 inh; HNF4 dimerization, luminescence, biochemical; inhibition, % at 4 µM; 2,200 compounds, 77% hits; AID 651674;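 active = mean inhibition across replicate wells exceeding the computed hit threshold, cut at about 13% in these data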;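 also: light from luciferase halves that rejoin when HNF4 fusion proteins dimerize; 0% = DMSO only wells and the 100% control is not given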
Starred values were filed as active, the others as inactive; ? = inconclusive; · = no result given. Only some compounds are listed: those with a hit (about 3% of all), similar ones and a draw of the others.

SMILES	ABHD5-PLIN5 inh	MITF TRPM1 inh	Peg3 prom inh	EWS-Fli inh	PAX8 reporter	Shn3 inh set2	ABHD5-PLIN5 conf	HNF4 counter
N=c1c(C(=O)NCc2ccco2)cc2c(=O)n3ccccc3nc2n1CC1CCCO1 (stereo not given)	28*	-2	-3	·	-11	-10	10	12
CC(C)(C)c1cc(Cl)ccc1OCCn1ccnc1	-1	-3	25	11	9	19	·	·
CCN1CC(=O)Nc2cc(S(=O)(=O)N3CCOCC3)ccc21	32*	5	-1	-1	-19	-7	49*	46*
CO[C@@H](CN(C)Cc1nccs1)[C@@H](C)CN([C@H](C)CO)S(=O)(=O)c1ccc(C)cc1	·	·	·	-1	·	·	·	·
CCC(=O)N(C)C[C@H]1Oc2cc(C3=CCCCC3)ccc2S(=O)(=O)N([C@H](C)CO)C[C@H]1C	·	·	·	-10	·	·	·	·
O=C(Cn1sc2ccccc2c1=O)Nc1ccccc1	64*	·	7	17	4	10	81*	116*
O=C(/C=C/Sc1ccccc1)c1ccccc1	35*	11	79*	24	·	68	61*	47*
CC(=O)NC(c1ccco1)c1cc(F)c2cccnc2c1O (stereo not given)	3	-3	36	26	13	-14	·	·
COc1cccc(C#Cc2ccc([C@H]3[C@@H](CO)N4C(=O)CN(C(=O)C5CC5)C[C@@H]34)cc2)c1	·	·	·	0	-16	·	·	·
COc1ccc2c3c(n(C)c2c1)[C@@H](CO)N(CC1CCOCC1)CC31CCN(C(=O)Nc2ccccc2)CC1	·	·	·	0	·	·	·	·
Cc1cccc(CS(=O)(=O)c2ncc(Cl)c(C(=O)NCc3ccccc3)n2)c1	34*	87*	97*	·	4	95*	92*	106*
O=C(c1nnsc1S(=O)(=O)c1ccc(Cl)cc1)N1CCOCC1	51*	73*	95*	1	93*	95*	73*	71*
COc1cc(/C=C/C(=O)c2ccccc2O)cc(OC)c1OC	52*	·	34	-1	·	-9	90*	84*
COc1ccc(S(=O)(=O)N2CCCCCC2)cc1NC(C)C(=O)Nc1ccc(NC(C)=O)cc1 (stereo not given)	47*	·	-6	-3	5	-7	2	10
O=C(C[C@@H]1CC[C@@H]2[C@H](COC[C@@H](O)CN2C(=O)c2ccccc2F)O1)NCc1ccc(F)cc1	·	·	·	-1	15	·	·	·
O=C1c2ccccc2NC(c2ccc(-c3ccc(Br)cc3)o2)N1O (stereo not given)	2	5	10	16	·	20	·	·
COc1ccc(S(=O)(=O)Nc2ccc3c(c2)C(=O)N([C@H](C)CO)C[C@H](C)[C@H](CN(C)C(=O)Nc2c(C)noc2C)OCCCC[C@@H](C)O3)cc1	·	·	·	-14	-14	·	·	·
CC(=O)Oc1c(Cl)c(N2CCOCC2)c(OC(C)=O)c2ccccc12	36*	-53	-264	·	·	-79	79*	8
Cc1oc(=O)c(NC(=O)c2cccc(Cl)c2)cc1C(=O)c1ccccc1	34*	-41	-80	·	-45	18	18	100*
O=C(CN1CCC2(CC1)OCCO2)c1ccc2cc[nH]c2c1	102*	-11	-7	·	·	-19	5	10
Cc1cccc(CS(=O)(=O)c2ncc(Cl)c(C(=O)Nc3c(C)cccc3C)n2)c1	75*	19	103*	·	-13	82	89*	107*
CSc1ccc2c(c1)C(N1CCN(C)CC1)Cc1ccc(F)cc1S2 (stereo not given)	26*	·	115*	-3	-6	-17	18	3
O=C(Nc1ccc(F)cc1F)C1CCCN(c2ncnc3c2nc2n3CCCCC2)C1 (stereo not given)	8	2	28	·	·	19	·	·
CC(Oc1ccccc1F)C(=O)NNC(=O)c1ccc(F)c(S(=O)(=O)N2CCOCC2)c1 (stereo not given)	63*	-4	8	·	·	3	2	2
CC1CCN(CCc2nc3cc(NC(=O)COc4ccc(Cl)cc4)ccc3n2C)CC1	23*	23	25	·	75*	11	8	4
SMILES	ABHD5-PLIN5 inh	MITF TRPM1 inh	Peg3 prom inh	EWS-Fli inh	PAX8 reporter	Shn3 inh set2	ABHD5-PLIN5 conf	HNF4 counter
COc1ccc(N2CCN(C(=O)c3ccc(CNS(=O)(=O)c4ccc(C)cc4)cc3)CC2)cc1	-7	10	-4	12	19	23	·	·
COc1ccc(C2C(C#N)=C(N)Oc3cc(C)n(Cc4ccco4)c(=O)c32)cc1 (stereo not given)	32*	15	12	·	14	-16	66*	68*
Cc1cccc(NC(=S)N(CCCN2CCOCC2)Cc2cn(C)c3ccccc23)c1	23*	12	-11	·	·	24	1	-2
C[C@H](CO)N1C[C@H](C)[C@H](CN(C)C(=O)C2CC2)Oc2ncc(C#CCc3ccccc3)cc2C1=O	·	·	·	-5	·	·	·	·
COCC#Cc1cnc2c(c1)C(=O)N([C@@H](C)CO)C[C@@H](C)[C@H](CN(C)Cc1ccc(F)cc1)O2	·	·	·	-4	·	·	·	·
C#CCOCCOCCOCCNc1nc(N2CCN(C(=O)CCCCCCCCCCNC(=O)[C@H](CCCCN)n3cc(CCO)nn3)CC2)nc(N2CCN(C(=O)CCCCCCCCCCNC(=O)[C@@H]([C@H](C)O)n3cc(C)nn3)CC2)n1	45*	5	29	·	·	10	29*	13*
O=c1cccccc1NCc1ccccc1	0	-23	-11	·	-24	-39	·	·
C[C@H](CO)N1C[C@H](C)[C@H](CN(C)Cc2ccc(C(F)(F)F)cc2)OCCCC[C@H](C)Oc2ccc(NC(=O)Nc3ccc(F)cc3)cc2C1=O	·	·	·	19	52	·	·	·
COc1ccc(C2CC(c3cccs3)=NN2S(C)(=O)=O)cc1 (stereo not given)	0	-43	-63	-36	-52	-54	·	·
Cc1ccc(/C=C/C(=O)NCCc2cccc(Cl)c2)o1	40*	-19	23	38	31	-16	68*	79*
CCOC(=O)c1ccc(NC(=O)CSc2nc3c(c(=O)n2CC)SC(C)C3)cc1 (stereo not given)	81*	20	11	2	14	71	4	8
C[C@@H]1CN([C@H](C)CO)C(=O)c2cc(NC(=O)Nc3ccc(C(F)(F)F)cc3)ccc2O[C@@H](C)CCCCO[C@H]1CN(C)Cc1ccc(C(F)(F)F)cc1	·	·	·	13	19	·	·	·
COc1ccc2c3c(n(C)c2c1)[C@@H](CO)N(Cc1ccccc1)CC31CCN(S(C)(=O)=O)CC1	·	·	·	17	·	·	·	·
O=C1N2CCCc3cccc(c32)C12Nc1ccccc1S2 (stereo not given)	61*	11	28	·	·	1	-4	-4
C#CCOCCOCCOCCNc1nc(N2CCN(C(=O)CCCCCCCCCCNC(=O)[C@@H](CCC(=O)O)n3cc(CCCCCN)nn3)CC2)nc(N2CCN(C(=O)CCCCCCCCCCNC(=O)[C@@H](CCC(=O)O)n3cc(CCCCCN)nn3)CC2)n1	14	1	-5	-1	9	2	·	·
CO[C@H]1CN(C)C(=O)c2cc(NC(=O)NC3CCCCC3)ccc2OC[C@H](C)N(C(C)=O)C[C@H]1C	·	·	·	-4	·	·	·	·

From PubChem BioAssay
